Bioassay records deposited in PubChem by several laboratories.
SKN-1 inh: inhibitors of C. elegans SKN-1. 360,000 tested, 0.49% active. inhibition, % at 21.8 µM. C. elegans VP596 Pgst-4::GFP/RFP ratio, acrylamide-induced, 24 h;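 active = interference check ratio from 0.5 to 1.5 plus GFP to RFP signal ratio inhibition reaching or exceeding a fixed threshold, cut at about 30% in these data, passing the limit was not always enough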
EP2 mod: modulators of human EP2 prostaglandin E2 receptor; P43116; EP2-expressing cells, cAMP HTRF FRET, PGE2 co-stimulation; induction, % at 25 µM; 260,000 tested, 0.83% active;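 active = compounds whose cAMP rise, as percent of the full-agonist control response, exceeds 60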;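 note: rat C6 glioma line stably carrying human EP2 under a CMV promoter; the protocol text gives 20 µM as final concentration; 100% = response of wells given 1 µM PGE2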
PG9 binder: binds the HIV-1 gp120 antibody PG9. TR-FRET gp120-PG9 antibody binding. inhibition, % at 6.7 µM. 360,000 tested, 0.43% active. AID 624416; in the data active = inhibition above about 8.5%
EP2 antag: blocks the human prostaglandin E2 receptor EP2; 260,000 tested, 0.52% active; inhibition, % at 25 µM; P43116; AID 1422; C6 glioma cells expressing human EP2, cAMP TR-FRET; cells stimulated with saturating PGE2;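 active = percent inhibition above 40 after rounding to a whole number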;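 note: rat C6 glioma host cells with rolipram phosphodiesterase inhibitor present; the protocol text gives 20 µM as final concentration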
NR1D1 modulator: modulators of human Rev-erb alpha DNA binding. Rev-erbα–FITC-DNA binding, fluorescence polarization, 90 min. P20393. activity, % at 10 µM. 370,000 tested, 0.79% active. AID 1259318;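 active = activity above about 14%, limit read from the data; passing the limit was not always enough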;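 note: 0% = DMSO wells with 35 nM protein and 100% = DMSO wells with 750 nM protein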
Target sequence (P20393 whole entry, looked up): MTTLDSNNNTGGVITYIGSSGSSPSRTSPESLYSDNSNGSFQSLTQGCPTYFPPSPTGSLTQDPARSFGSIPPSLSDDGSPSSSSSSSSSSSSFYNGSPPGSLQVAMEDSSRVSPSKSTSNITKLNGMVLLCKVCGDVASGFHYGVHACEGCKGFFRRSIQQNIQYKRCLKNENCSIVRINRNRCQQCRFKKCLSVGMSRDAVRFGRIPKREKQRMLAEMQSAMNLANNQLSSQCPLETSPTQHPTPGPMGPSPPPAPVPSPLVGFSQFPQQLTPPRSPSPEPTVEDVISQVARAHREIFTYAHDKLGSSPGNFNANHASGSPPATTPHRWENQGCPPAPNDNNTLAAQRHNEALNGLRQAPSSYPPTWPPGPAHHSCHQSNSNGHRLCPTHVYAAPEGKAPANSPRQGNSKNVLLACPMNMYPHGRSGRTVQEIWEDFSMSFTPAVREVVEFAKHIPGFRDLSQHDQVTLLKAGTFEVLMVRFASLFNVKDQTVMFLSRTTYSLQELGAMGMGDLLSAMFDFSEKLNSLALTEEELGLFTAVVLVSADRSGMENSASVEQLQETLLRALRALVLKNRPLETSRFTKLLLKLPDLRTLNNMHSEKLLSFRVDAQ
RAM network inh: yeast RAM network inhibition; S. cerevisiae dse1pr::URA3 reporter, 5-FOA growth OD615, 2 d; analog-sensitive cbk1-as2 kinase mutant strain; inhibition, % at 50 µM; 190,000 tested, 1.8% active; AID 868;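 active = inhibition above a set limit, 3 SD over mean compound inhibition, cut at about 8.4% in these data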;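 note: 0% = DMSO-only wells with no growth and 100% = 10 µM 1-NA-PP1 full growth; inhibition rescues growth on 5-FOA so higher OD means more RAM inhibition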
PG9 bind confirm: confirmation of small molecules binding HIV-1 gp120 antibody PG9. shares compounds with PG9 binder. TR-FRET PG9 antibody binding, biochemical. inhibition, % at 6.7 µM. 1,500 tested, 90% active. AID 651571; in the data active = inhibition above about 9%
PGV04 counter: counter-screen for PG9 binders: binding control antibody PGV04; TR-FRET PGV04 antibody-gp120 binding, biochemical; 1,500 tested, 95% active; shares compounds with PG9 binder; inhibition, % at 6.7 µM; in the data active = inhibition above about 9.5%
Rev-erbA confirm: Rev-erb alpha (human) modulation, hit confirmation; activation, % at 25 µM; AID 1259319; Rev-erb alpha FITC-DNA binding, fluorescence polarization, 90 min; shares compounds with NR1D1 modulator; 3,000 tested, 61% active;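 active = activation at or above a set limit, or at least 3 SD above the negative control mean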;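 note: 0% = 35 nM protein with DMSO and 100% = 750 nM protein high control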
RORg DNA counter: affects RORgamma DNA binding in a Rev-erb alpha counter-screen. IC50, µM. shares compounds with NR1D1 modulator. purified RORgamma protein-FITC-DNA binding, fluorescence polarization. 910 tested, 8% active. AID 1259320;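 active = Compounds whose fitted half-maximal concentration for disrupting protein-DNA binding is below 10 micromolar; the record names Rev-erb in its text, so the target is in doubt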
Active calls of the source: *; i = inactive; . = not tested or not shown. Rows were chosen to be rich in hits. Some 2.9% of all compounds tested hit in one or more screens of this group.

SMILES | SKN-1 inh | EP2 mod | PG9 binder | EP2 antag | NR1D1 modulator | RAM network inh | PG9 bind confirm | PGV04 counter | others
Cc1ccc(C)c(-n2c(SCC(=O)NC3CCCC3)nnc2-c2cccnc2)c1 | . | -26.9 | . | 14.3 | . | . | . | .
Cc1ccc(NC(=O)CSc2nnc(Cn3cnc4ccccc43)n2C)cc1Cl | . | -17.2 | . | 13.2 | . | . | . | .
COC(=O)c1c(NC(=O)c2ccn(C)n2)sc2c1CCC2 | -9.9 | . | 9.0* | . | 20.0* | . | 7.1 | 12.5* | Rev-erbA confirm=-4.7
O=C(O)CSc1nc2ccccc2o1 | -1.1 | 19.0 | -0.6 | 7.2 | 7.0 | 2.4 | . | .
COc1ccccc1NC(=O)c1sc2ncn(Cc3ccccc3C)c(=O)c2c1C | 10.4 | 15.0 | 52.1* | 24.6 | 62.2* | 4.2 | 54.6* | 74.2* | Rev-erbA confirm=23.0*
CCn1c(C)[n+](CC(O)COc2cccc(C)c2)c2ccccc21 (stereo not drawn) | . | -9.3 | . | 6.4 | . | . | . | .
COc1ccccc1N(C)S(=O)(=O)c1ccc(C(=O)Nc2nc(C)c(C(C)=O)s2)cc1 | -2.4 | . | 39.6* | . | 103.6* | . | 41.2* | 60.9* | Rev-erbA confirm=87.3*;RORg DNA counter=>40
COc1ccc(OC)c(C(C(=O)NC2CCCCC2)N(C(=O)c2snc(C(N)=O)c2N)c2ccccc2OC)c1 (stereo not drawn) | 9.5 | . | 35.9* | . | 14.9 | . | 36.0* | 59.8*
CCN1CCN(C(=O)C(C)(C)Oc2ccc(Cl)cc2)CC1 | . | -3.8 | . | 3.2 | . | . | . | .
COC(=O)CCC(=O)NC(=S)Nc1sc(C)c(C)c1C(N)=O | -13.6 | -0.5 | 36.5* | 9.9 | 11.7 | 2.6 | 33.3* | 42.5*
CCOc1ccc(-n2c(SCC(=O)N3CCCCC3)nnc2-c2ccncc2)cc1 | . | -22.5 | . | 16.0 | . | . | . | .
Fc1cccc2sc(Nc3nc4c(F)cccc4s3)nc12 | -5.3 | -1.1 | 22.8* | 15.4 | 67.7* | 6.7 | 23.6* | 37.6* | Rev-erbA confirm=58.0*;RORg DNA counter=>40
N#Cc1c(-c2cccs2)cc(C2CC2)nc1SCC(N)=O | -15.6 | 1.8 | 8.7* | 16.2 | 52.0* | 3.2 | 18.3* | 27.5* | Rev-erbA confirm=47.5*;RORg DNA counter=>40
Cc1cccc(C)c1NC(=O)COc1ccccc1C(=O)Nc1ccc(Br)cn1 | 4.4 | 28.6 | 61.5* | 7.9 | 117.5* | 2.0 | 61.4* | 82.7* | Rev-erbA confirm=92.4*;RORg DNA counter=>40
Brc1ccccc1OCCCCn1cnc2ccccc21 | 4.4 | -24.6 | 2.1 | 11.7 | 7.8 | -0.2 | . | .
O=C(c1cc2cc(F)ccc2[nH]1)N1CCc2ccccc2C1 | 9.6 | . | -1.6 | . | 6.8 | . | . | .
CCOCCCNC(=O)c1ccc(NC(C)=O)cc1 | -13.9 | -4.9 | -0.9 | 17.2 | 4.1 | 0.1 | . | .
CCn1c(=O)cc(OCC(=O)N2CCc3ccccc32)c2ccccc21 | 8.8 | 9.2 | 39.9* | 10.9 | 45.4* | 5.0 | 49.6* | 70.7* | Rev-erbA confirm=11.6*
Clc1ccc(-c2ccnc(Oc3ccc4ccccc4c3)n2)cc1 | 1.5 | 15.6 | -2.0 | 12.1 | 4.3 | 5.5 | . | .
Cc1ccccc1Nc1nn2c(=O)c3ccccc3nc2s1 | -16.7 | -10.1 | 35.9* | 2.4 | 37.2* | 6.3 | 31.1* | 47.1* | Rev-erbA confirm=18.6*
CC(=O)c1cccc(Nc2nc(-c3ccccc3)nc3ccccc23)c1 | -5.6 | . | 35.7* | . | 25.9* | . | 11.9* | 21.9* | Rev-erbA confirm=8.1
O=C(O)CCC(=O)NC1CCN(Cc2ccccc2)CC1 | . | -4.9 | . | 3.7 | . | . | . | .
COCCOc1cccc(CN2CC(CN3CCOCC3)c3ccccc32)c1 (stereo not drawn) | . | -20.9 | . | 8.6 | . | . | . | .
CC(C)C(=O)N1CCN(c2ccc(NC(=O)c3ccc(F)cc3)cc2)CC1 | . | 6.7 | . | 7.0 | . | . | . | .
CCOC(=O)c1c(NC(=O)C2C3C=CC(CC3)C2C(=O)O)sc(C)c1CC (stereo not drawn) | 13.1 | 30.9 | 8.7* | 19.1 | 2.6 | 3.4 | 18.0* | 23.0*
SMILES | SKN-1 inh | EP2 mod | PG9 binder | EP2 antag | NR1D1 modulator | RAM network inh | PG9 bind confirm | PGV04 counter | others
CCCCn1c(NC(=O)c2ccc(Br)o2)c(S(=O)(=O)c2ccccc2)c2nc3ccccc3nc21 | 9.9 | 23.9 | 13.5* | 11.4 | -8.7 | 8.0 | 17.7* | 24.1*
Cc1ccccc1C(=O)Nc1ccc(C(=O)NNC(=O)CCCOc2ccc(Cl)cc2Cl)cc1 | 8.8 | -9.6 | -0.3 | 6.3 | 0.0 | 3.4 | . | .
CCn1c2ccccc2c2cc(NC(=O)CSc3nnnn3-c3ccccc3)ccc21 | 3.0 | -19.7 | 10.5* | 13.8 | 38.7* | 4.5 | 9.2* | 17.6* | Rev-erbA confirm=24.2*
COc1cccc(OC)c1C(=O)Nc1ccc(C(=O)NCc2ccccc2)cc1 | 11.9 | . | 9.6* | . | -3.5 | . | 12.2* | 16.8*
CCOC(=O)c1cnc(SCC(=O)NNC(=O)C(C)C)nc1N | . | -12.8 | . | 8.2 | . | . | . | .
Cc1ccc(-c2nc(NC(=O)CSc3nnnn3-c3ccccc3)ns2)cc1 | 4.4 | -5.9 | 13.0* | 17.2 | 17.7* | 1.5 | 3.6 | 5.8 | Rev-erbA confirm=10.1
O=S(=O)([N-]c1nc2ccccc2nc1-n1cc[n+](Cc2ccccc2)c1)c1ccc(Cl)cc1 | 7.0 | 34.6 | 42.0* | 4.1 | 42.3* | . | 41.2* | 57.7* | Rev-erbA confirm=11.3
COC(=O)CSc1nc(C)c(C(=O)Nc2ccccc2C)c(-c2ccc(Cl)cc2)c1C#N | 2.0 | -13.0 | 9.1* | 14.9 | 26.1* | 1.1 | 7.2 | 16.3* | Rev-erbA confirm=11.4
O=C(CSc1nnc(CNc2ccc(F)cc2)n1Cc1ccco1)N1CCOCC1 | 0.4 | -4.8 | 1.1 | 13.8 | 0.0 | -1.1 | . | .
Cc1ccc(Cl)cc1NC(=O)c1nc2ncccn2n1 | . | -20.9 | . | 6.6 | . | . | . | .
CCCCC1=CC2=C(c3ccco3)C(=O)C(C)(OC(=O)c3ccc(OC)cc3)C(=O)C2=CN1Cc1ccccc1 (stereo not drawn) | 6.4 | -0.1 | 24.0* | 10.6 | -4.5 | . | 27.7* | 33.4*
COc1ccc(C2CC(c3ccccc3O)=NN2C(=O)c2ccccc2)cc1OC (stereo not drawn) | -3.8 | . | -0.6 | . | -1.7 | . | . | .
COc1cccc(CNC(=O)COC(=O)c2ccc(Cl)s2)c1 | 11.7 | . | -2.0 | . | 6.6 | . | . | .
COc1ccccc1OCCCC(=O)Nc1sc2c(c1C#N)CCC(C)C2 (stereo not drawn) | . | -27.2 | . | 10.6 | . | . | . | .
O=C(c1cc(-c2ccccn2)nc2ccc(Br)cc12)N1CCN(S(=O)(=O)c2ccccc2)CC1 | 8.4 | 16.7 | 3.4 | 13.0 | 15.8 | 1.9 | . | .
CCOc1cccc(C2C(C(=O)c3ccc(C)o3)=C(O)C(=O)N2CCCn2ccnc2)c1 (stereo not drawn) | -5.8 | 16.8 | 9.1* | 10.2 | 0.0 | . | 15.2* | 18.8*
